# A selection: hits, their analogues and other compounds. The true share with any hit is near 2.3%.
# MCL1-BIM inh – MCL1-BIM-BH3 interaction inhibition (human); 320,000 compounds, 0.68% hits; GST-MCL1 / FITC-Bim-BH3 fluorescence polarization; inhibition, % at 10.9 µM;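 active means inhibition above the mean inhibition of all tested compounds plus 3 SD, set per campaign, cut at about 40% in these data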;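 further: 0% = DMSO wells and 100% = unlabeled Bim-BH3 peptide control; higher means more loss of mP so more displacement of Bim peptide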
# Bim-Mcl-1 – inhibitors of Bim-Mcl-1 interaction, human | inhibition, % at 10 µM | 190,000 compounds, 0.1% hits | Bead-based flow cytometry, Bim peptide-Mcl-1 binding | Q07820; in the data active means inhibition above about 40%;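 further: 0% = no compound tracer wells and 100% = peptide blocker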
# Mcl1 Bid PPI – Mcl-1/Bid interaction inhibition. Q07820. TR-FRET Mcl-1/Bid-Dy647 peptide binding, 1536-well. inhibition, % at 21.7 µM. 220,000 compounds, 0.97% hits. AID 1021;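 active means compounds that cut the binding signal by more than half at the single screening dose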;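 further: His-tagged Mcl-1 with europium anti-His antibody binding Bid BH3 peptide; 0% = Mcl-1 plus peptide wells and 100% = peptide-only wells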
# BCLXL inh – blocks human Bcl-xL binding to Bim BH3 peptide | Q07817 | GST-Bcl-xL / FITC-Bim BH3 peptide fluorescence polarization | inhibition, % at 10.9 µM | 320,000 compounds, 0.7% hits;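 active means inhibition above the mean of all tested compounds plus 3 SD, cutoff set per campaign, cut at about 30% in these data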;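 further: 0% = DMSO wells and 100% = unlabeled Bim-BH3 peptide competitor; inhibitors lower millipolarization by displacing the labeled peptide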
# GLD-1 RNA inh – GLD-1-TGE RNA interaction inhibition (C. elegans). Q17339. inhibition, % at 5.96 µM. 320,000 compounds, 0.44% hits. purified GLD-1 + fluorescein TGE RNA, fluorescence polarization;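 active means percent inhibition above a per-plate cutoff, the plate mean of test compounds plus 3 SD, cut at about 30% in these data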;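 further: 0% = DMSO wells with GLD-1 and probe and 100% = wells lacking GLD-1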
# Target sequence (Q17339 whole entry, looked up): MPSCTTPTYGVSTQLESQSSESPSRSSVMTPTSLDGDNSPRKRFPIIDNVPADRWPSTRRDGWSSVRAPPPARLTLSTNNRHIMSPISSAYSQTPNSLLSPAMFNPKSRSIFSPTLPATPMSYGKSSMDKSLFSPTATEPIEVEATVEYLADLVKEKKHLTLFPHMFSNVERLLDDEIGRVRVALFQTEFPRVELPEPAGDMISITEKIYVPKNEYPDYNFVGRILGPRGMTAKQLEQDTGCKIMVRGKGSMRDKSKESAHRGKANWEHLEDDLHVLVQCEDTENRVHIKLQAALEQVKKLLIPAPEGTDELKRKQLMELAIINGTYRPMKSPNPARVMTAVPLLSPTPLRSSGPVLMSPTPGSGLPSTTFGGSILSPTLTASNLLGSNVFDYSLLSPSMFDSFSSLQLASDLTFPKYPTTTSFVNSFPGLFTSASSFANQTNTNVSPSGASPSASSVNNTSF
# Mcl1 Noxa PPI – disrupts binding of human Mcl-1 to Noxa peptide. Q07820. TR-FRET Mcl-1/Noxa peptide binding, 2 h. inhibition, % at 21.7 µM. 220,000 compounds, 1.5% hits;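 active means compounds that cut the protein-peptide binding signal by more than 50% relative to plate controls in a single-dose test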;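 further: His-tagged Mcl-1 with rhodamine Noxa BH3 peptide and terbium anti-His antibody; 0% = Mcl-1 plus Noxa peptide wells and 100% = peptide-only wells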
# * hit, by the source's call; . = no result given.
SMILES,MCL1-BIM inh,Bim-Mcl-1,Mcl1 Bid PPI,BCLXL inh,GLD-1 RNA inh,Mcl1 Noxa PPI
CCOC(=O)C1CCCN(Cc2c(C(=O)N3CCOCC3)nc3ccccn23)C1 (centres undefined),5,-1,-70,2,0,8
O=[N+]([O-])c1ccc2nc(SCc3cn4cc(Cl)ccc4n3)[nH]c2c1,-4,-2,31,-1,3,51*
CN(C)c1ccc(NC(=O)c2ccc([N+](=O)[O-])cc2Cl)cc1,6,-4,-19,5,-2,74*
CC(C)(C)OC(=O)N[C@@H](COCc1ccccc1)C(=O)N[C@@H](CO)[C@H](O)[C@@H]1C[C@@H]1C(=O)NC1CCCCC1,-6,.,.,1,0,.
C[C@@H]1COC(=O)[C@@H](CC(=O)OC(C)(C)C)C/C=C\C[C@H](CC(=O)NCCO)C(=O)N1,.,.,.,.,0,.
O=C(COc1ccc(S(=O)(=O)N2CCOCC2)cc1)Nc1cccc([N+](=O)[O-])c1,0,.,.,-1,2,.
COc1ccc2c(c1)S/C(=C\C(=O)c1ccncc1)N2C,11,7,-39,3,-41,66*
Cc1nnc(NC(=O)C2CC(=O)N(c3ccc4c(c3)OCCO4)C2)s1 (centres undefined),-2,.,.,-3,4,.
CSc1ccc(C2=CC(=O)C[C@H](c3ccc(Cl)cc3)C2)cc1,0,.,.,2,3,.
COc1ccc(-n2cc3ccc([N+](=O)[O-])cc3n2)cc1,8,.,.,5,-2,.
COc1ccc(/C=C2\SC(=S)N(CCC(=O)NC3=NCCS3)C2=O)cc1OC,11,0,22,3,3,56*
Cc1cccc(CN2C(=O)NC(c3ccccc3)(c3ccccc3)C2=O)c1,-8,.,.,0,10,.
COC(=O)c1ccc(/C=C(\C#N)c2nc3ccccc3s2)cc1,-67,0,59*,-33,-85,59*
COCCCNc1nc2c(-c3ccc(Cl)cc3)nnn2c2ccccc12,7,-1,25,4,0,-177
Cc1ccc(-n2nc3cc(C)c(N)cc3n2)cc1,8,0,-25,-2,-1,90*
O=C(/C(=N/N=C/c1ccc(O)c(O)c1)c1ccccc1)c1ccccc1,16,-12,-26,2,4,51*
O=C(Cc1ccccc1)Nc1ccc(N2CCCCC2)cc1,17,0,-26,3,-7,61*
COc1cc(/C=C/C(=O)O)ccc1OS(=O)(=O)c1c(C)cc(C)cc1C,10,.,.,11,2,.
Cc1ccccc1-n1ccnc1SCC(=O)Nc1cccc(S(=O)(=O)NC2=NCCC2)c1,.,.,.,.,2,.
CN1CCN(CCCCOc2ccccc2C=O)CC1,1,-3,56*,2,-6,14
CC(=O)c1cccc(NC(=O)C(Sc2ncnc3ccccc23)c2ccccc2)c1 (centres undefined),-5,-4,56*,2,-3,-46
O=C(CN1C(=O)S/C(=C\c2ccc(Cl)cc2)C1=O)NNC(=O)c1ccccc1O,33,-6,82*,25,30,65*
C=CCc1ccc(OCCCCN2CCC(C)CC2)c(OC)c1,-2,-10,39,6,-5,7
COc1ccc(-c2ccc3c(n2)sc2c(=O)[nH]c(=O)[nH]c23)cc1OC,.,-3,-7,.,.,84*
CC1(C)C(=O)Nc2ccccc2N1C(=O)COc1ccc(S(=O)(=O)N2CCOCC2)cc1Cl,9,-5,-19,8,-3,56*
COC(=O)CCC(=O)OC1(C)C(=O)C2=CN(Cc3ccc4c(c3)OCO4)C(c3ccc(OC)cc3)=CC2=C(Br)C1=O (centres undefined),6,.,.,12,-1,.
CCC(C)(C)c1ccc(OCC(=O)Nc2ccncc2)cc1,1,.,.,69*,-10,.
CCOC(=O)C1=C(COC(=O)CCNS(=O)(=O)c2ccc(NC(C)=O)cc2)NC(=O)NC1C (centres undefined),0,.,.,-2,3,.
Oc1ccc(-c2nc3ccccc3s2)c(O)c1,6,.,4,-3,6,37
COc1cc(C(CC(=O)N2CCCC2)c2c(OC)cc(OC)c3c(-c4ccccc4)cc(=O)oc23)cc(OC)c1OC (centres undefined),19,.,-49,7,0,36

# Screening data deposited in PubChem by several laboratories.
